Experiment [1] can be described thus: qHTS assay to identify aromatase inhibitors - cell viability counter screen (AID 743084).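 Also: cells stimulated with testosterone during compound exposure; nearly all actives have a fitted effect of over 55% in size.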 Also: potency is read from the fitted curve at half-maximal effect.
Experiment [2] deals with Aryl hydrocarbon receptor (Homo sapiens) (UniProt P35869). The experiment can be described thus: qHTS assay to identify small molecule that activate the aryl hydrocarbon receptor (AhR) signaling pathway (AID 743085). Also: nearly all actives have a fitted effect of over 15% in size. Also: potency is read from the fitted curve at half-maximal effect.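 As to activation: HG2L7.5c1 human HepG2 liver cells with stably integrated DRE-driven firefly reporter; series mostly up to about 70 µM.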 A digest of the protocol: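 Measured in HG2L7.5c1 cells: CellTiter-Fluor signal (30 min incubation, 37C) for viability, then luciferase luminescence (30 min, room temperature). Compound contact time was 24 h at 37C, following a 5 h pre-incubation.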
Sequence of Aryl hydrocarbon receptor (Homo sapiens) (P35869 whole entry, looked up): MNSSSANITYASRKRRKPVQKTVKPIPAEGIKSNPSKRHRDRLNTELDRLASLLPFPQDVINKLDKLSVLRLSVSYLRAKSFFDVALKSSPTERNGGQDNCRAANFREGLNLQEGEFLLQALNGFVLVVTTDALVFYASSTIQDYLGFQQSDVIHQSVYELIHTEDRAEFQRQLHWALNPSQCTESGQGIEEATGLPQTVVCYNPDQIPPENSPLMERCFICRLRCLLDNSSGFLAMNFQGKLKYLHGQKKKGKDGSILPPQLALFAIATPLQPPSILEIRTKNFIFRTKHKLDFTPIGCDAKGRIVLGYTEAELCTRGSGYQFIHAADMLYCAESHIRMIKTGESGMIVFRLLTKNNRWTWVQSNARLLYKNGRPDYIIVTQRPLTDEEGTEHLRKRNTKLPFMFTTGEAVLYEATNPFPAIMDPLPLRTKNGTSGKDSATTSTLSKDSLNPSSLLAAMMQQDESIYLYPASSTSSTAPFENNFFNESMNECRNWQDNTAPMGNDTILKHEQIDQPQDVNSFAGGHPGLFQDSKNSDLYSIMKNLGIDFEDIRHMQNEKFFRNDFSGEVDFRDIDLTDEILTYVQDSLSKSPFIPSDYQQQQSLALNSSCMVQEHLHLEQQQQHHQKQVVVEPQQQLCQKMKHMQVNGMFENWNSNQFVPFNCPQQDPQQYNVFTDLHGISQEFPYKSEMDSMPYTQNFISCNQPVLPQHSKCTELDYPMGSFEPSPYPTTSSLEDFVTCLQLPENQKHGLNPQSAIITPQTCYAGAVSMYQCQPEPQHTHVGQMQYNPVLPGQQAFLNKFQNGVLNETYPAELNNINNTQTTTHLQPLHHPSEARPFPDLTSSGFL
(In qHTS, concentration-response curves come from the screen itself.)

Experiment [3] is described as follows: qHTS assay to identify small molecule that activate the aryl hydrocarbon receptor (AhR) signaling pathway - cell viability counter screen (AID 743086).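 Also: HepG2 liver cells carrying the AhR DRE luciferase reporter; series mostly up to about 70 µM; nearly all actives have a fitted effect of over 45% in size.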 A digest of the protocol:
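HepG2-AhR-luc (HG2L7.5c1) cells, 4000/well, were preincubated 5 h at 37C, exposed to compound in qHTS format for 24 hr at 37C, then given CellTiter-Fluor for 30 min; viability was read as fluorescence in the reporter wells.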

The target of experiment [4] is Peroxisome proliferator-activated receptor gamma (Homo sapiens) (UniProt P37231). Kind of experiment: qHTS assay to identify small molecule antagonists of the peroxisome proliferator-activated receptor gamma (PPARg) signaling pathway (AID 743191; calls by dose curve; also: series mostly up to about 63 µM; nearly all actives have a fitted effect of over 30% in size). Put shortly:
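GeneBLAzer PPARg UAS-bla HEK293H cells carrying a UAS-driven beta-lactamase reporter were plated at 3000 cells/well, preincubated 5 h at 37C, then given compound for 17 h at 37C; LiveBLAzer B/G FRET substrate was read after 1 h at room temperature.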

A short description of experiment [5]: qHTS assay to identify small molecule antagonists of the peroxisome proliferator-activated receptor gamma (PPARg) signaling pathway - cell viability counter screen (AID 743194). Also: nearly all actives have a fitted effect of over 55% in size. A digest of the protocol: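 PPARg-UAS-bla HEK293H cells were plated, rested 5 h at 37 C, then treated with compounds plus rosiglitazone (50 nM final) for 17 h at 37 C; viability was then read by CellTiter-Glo luminescence after 30 min at room temperature.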

Experiment [6] in a line: qHTS assay for small molecule activators of the heat shock response signaling pathway - cell viability counter screen (AID 743209). Also: nearly all actives have a fitted effect of over 50% in size. A digest of the protocol: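 Quantitative HTS format, Tox21 10K library. HeLa cells carrying an HSE-driven beta-lactamase reporter were treated 5 h at 37 C, then assessed for viability by CellTiter-Glo luminescence.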
Experiment [7] is described as follows: qHTS assay for small molecule activators of the heat shock response signaling pathway (AID 743210; active = well fitted activation curve with a large enough effect in the signal ratio in the repeat runs, with a control signal flat, not every such curve was filed as active; the % refers to the signal ratio; also: series mostly up to about 63 µM). Put shortly:
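HSE-bla HeLa cells (beta-lactamase reporter under heat shock response elements) were exposed to compounds for 5 h at 37 C, then loaded with LiveBLAzer B/G FRET substrate for 2.5 h at room temperature before fluorescence reading.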

Experiment [8] is described as follows: qHTS assay for small molecule agonists of the antioxidant response element (ARE) signaling pathway (AID 743202; active = well fitted activation curve with a large enough effect in the signal ratio in the repeat runs, not every such curve was filed as active; the % refers to the signal ratio). A digest of the protocol:
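Read-out: LiveBLAzer B/G FRET substrate fluorescence after 2 h at room temperature, following 16 h compound treatment at 37 C of HepG2 cells carrying an ARE-driven beta-lactamase reporter.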

Experiment [9] in a line: qHTS assay for small molecule agonists of the antioxidant response element (ARE) signaling pathway - cell viability counter screen (AID 743203; calls by dose curve; also: nearly all actives have a fitted effect of over 55% in size). A digest of the protocol: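 Cells (ARE-bla HepG2, 2,000/well) receive DMSO-dissolved compounds after a 5 hrs rest. Plates incubate 16 hrs at 37C/5% CO2. CellTiter-Glo luminescence is then recorded after 30 min at room temperature.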

In experiment [10] the target is Peroxisome proliferator-activated receptor gamma (Homo sapiens) (UniProt P37231). The experiment can be described thus: qHTS assay to identify small molecule agonists of the peroxisome proliferator-activated receptor gamma (PPARg) signaling pathway (AID 743094; active = well fitted activation curve with a large enough effect in the signal ratio in the repeat runs, not every such curve was filed as active; the % refers to the signal ratio). A digest of the protocol: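 Stably transfected HEK293H cells (GeneBLAzer PPARg UAS-bla) were incubated with test substances for 17 h at 37C after a 5 h pre-incubation; beta-lactamase activity was then detected by FRET substrate fluorescence.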
Sequence of Peroxisome proliferator-activated receptor gamma (Homo sapiens) (P37231 whole entry, looked up): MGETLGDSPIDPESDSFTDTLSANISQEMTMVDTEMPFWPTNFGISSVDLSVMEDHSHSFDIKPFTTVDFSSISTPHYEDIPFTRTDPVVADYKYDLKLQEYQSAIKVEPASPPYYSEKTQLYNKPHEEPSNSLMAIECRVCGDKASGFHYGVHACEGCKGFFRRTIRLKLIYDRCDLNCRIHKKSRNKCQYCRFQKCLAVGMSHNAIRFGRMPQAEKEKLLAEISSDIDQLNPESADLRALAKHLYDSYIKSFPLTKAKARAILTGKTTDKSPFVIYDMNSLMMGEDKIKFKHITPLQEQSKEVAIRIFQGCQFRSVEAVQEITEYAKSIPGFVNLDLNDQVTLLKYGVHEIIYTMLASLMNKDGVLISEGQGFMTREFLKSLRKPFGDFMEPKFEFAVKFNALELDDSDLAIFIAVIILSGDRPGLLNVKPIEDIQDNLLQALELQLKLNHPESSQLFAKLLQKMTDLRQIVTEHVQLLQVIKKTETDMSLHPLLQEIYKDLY

Records with an inconclusive call do not appear. Values without a mark were called inactive. The source made the active and inactive calls. Unless noted, calls follow the shape of the dose curve; as a rule, active = well fitted curve in the direction sought with a large enough effect in the repeat runs; inconclusive = weak or mixed curves; inactive = no such curve, though single readings can be large; an effect the other way counts as inactive or inconclusive.

Turning to `CC(C)COC(=O)CC(C(=O)OCC(C)C)S(=O)(=O)O` (centres undefined), the Potency result in experiment [1], in [2], in experiment [3] and in experiment [4] was “inactive” each time. Also, the call in [5], in experiment [6] and in [7] was inactive.

Turning to `C[C@@H]1C[C@H]2[C@@H]3C[C@H](F)C4=CC(=O)C=C[C@]4(C)[C@@]3(F)[C@@H](O)C[C@]2(C)[C@@]1(O)C(=O)CO`, the Potency result in experiment [1], in experiment [2], in [3] and in experiment [8] was “inactive” in each case. Besides, the compound was called inactive in [5], in experiment [9], in [6] and in [7].

With `C=CCOC(=O)c1ccc(C(=O)OCC=C)c(C(=O)OCC=C)c1`, the Potency entry in experiment [1], in [2], in experiment [4] and in experiment [8] was “inactive” in each case. In addition, the compound was classed as inactive in experiment [10], in experiment [5], in experiment [9], in [6] and in experiment [7].

Regarding `CCCCCCCCCCCCCCCC(=O)NCCO`, the Potency result in experiment [1], in experiment [2] and in experiment [4] was “inactive” in each case. For the same compound, the compound was called inactive in [10], in experiment [5], in experiment [9] and in [6].

Take `COCC(=O)Nc1c(I)c(C(=O)NCC(O)CO)c(I)c(C(=O)N(C)CC(O)CO)c1I` (centres undefined): the Potency result in [1], in [2], in [4] and in [8] was “inactive” throughout. The call in experiment [10], in experiment [5], in experiment [9] and in experiment [6] was inactive.

As to `CCCCCCCCCOCC1CO1` (centres undefined), the Potency result in [1], in [2], in [3] and in [4] was “inactive” each time. The compound was called inactive in [5], in [9] and in [6].

As to `NS(=O)(=O)c1ccc(Cl)c(S(N)(=O)=O)c1`, the Potency result in [1], in experiment [2], in experiment [3] and in [4] was “inactive” in each case. Also, the call in experiment [5], in experiment [9], in experiment [6] and in [7] was inactive.

Take `Cc1ncc([N+](=O)[O-])n1CC(O)CCl` (centres undefined): the Potency entry in experiment [1], in [2], in [3] and in experiment [8] was “inactive” each time. The compound was classed as inactive in experiment [5], in experiment [9] and in experiment [7].

As for `CCCCCC1Nc2cc(C(F)(F)F)c(S(N)(=O)=O)cc2S(=O)(=O)N1` (centres undefined), the Potency entry in [1], in experiment [2], in experiment [4] and in experiment [8] was “inactive” throughout. Also, the compound was called inactive in experiment [10], in experiment [5] and in experiment [9].

As for `CCCCOC(=O)C(C)OC(=O)CCC` (centres undefined), the Potency entry in experiment [1], in experiment [2], in [3] and in experiment [8] was “inactive” each time. The result in [5], in [9], in [6] and in [7] was inactive.

Consider `CCCCC(=O)N(C)C`, for which the Potency result in experiment [1], in experiment [2], in experiment [3] and in [8] was “inactive” in each case. The outcome in experiment [5], in experiment [9] and in experiment [6] was inactive.

On to `CC(C)(CO)[C@@H](O)C(=O)NCCCO`, for which the Potency result in experiment [1], in experiment [2], in [4] and in experiment [8] was “inactive” in each case. Also, the outcome in experiment [10], in [5], in [9], in experiment [6] and in experiment [7] was inactive.

Regarding `CCC1Nc2cc(Cl)c(S(N)(=O)=O)cc2S(=O)(=O)N1` (centres undefined), the Potency entry in experiment [1], in experiment [2], in [3] and in experiment [8] was “inactive” in each case. The result in [5] and in experiment [9] was inactive.

Consider `NC(=O)NC(=O)Cc1ccccc1`, for which the Potency entry in experiment [1], in experiment [2], in [4] and in [8] was “inactive” throughout. In addition, the compound was called inactive in experiment [10], in experiment [5], in experiment [9], in [6] and in experiment [7].

In the case of `CC(=O)Nc1ccc(C)cc1`, the Potency result in [1], in [2], in experiment [4] and in experiment [8] was “inactive” each time. Moreover, the compound was classed as inactive in experiment [10], in experiment [5], in experiment [9], in experiment [6] and in experiment [7].

As for `CC1=NN(c2ccc(S(=O)(=O)O)cc2)C(=O)C1N=Nc1ccccc1` (centres undefined), the Potency in experiment [1] is 54.5 µM (active); in experiment [2] it was 24.3 µM (active). Moreover, the call in experiment [10], in experiment [5], in [9], in experiment [6] and in [7] was inactive. The Potency result in [4] is “inactive”.

On to `COc1cc2c(Nc3ccc(Br)cc3F)ncnc2cc1OCC1CCN(C)CC1`, for which the Potency entry in experiment [1], in experiment [2], in experiment [4] and in experiment [8] was “inactive” throughout. In addition, the compound was classed as inactive in experiment [10], in experiment [5], in experiment [9], in experiment [6] and in experiment [7].

As to `COC(=O)CCC(=O)O`, the Potency entry in experiment [1], in experiment [2], in experiment [3] and in experiment [4] was “inactive” each time. Moreover, the compound was called inactive in experiment [5], in [9] and in [6].

On to `O=C1c2ccccc2-c2ccccc21`, for which the Potency result in [1], in experiment [2], in experiment [4] and in experiment [8] was “inactive” each time. Further, the compound was classed as inactive in experiment [10], in experiment [5], in experiment [9], in [6] and in experiment [7].

`CCC(O)C(C)(C)C` (centres undefined): the Potency result in experiment [1], in experiment [2], in experiment [3], in [4] and in experiment [8] was “inactive” in each case. The result in experiment [5], in experiment [9] and in experiment [7] was inactive.

In the case of `CC(C)COC(=O)CCCCC(=O)OCC(C)C`, the Potency entry in [1], in experiment [2], in experiment [4] and in [8] was “inactive” throughout. Besides, the outcome in [10], in experiment [5], in [9], in [6] and in experiment [7] was inactive.

For `CNC(=O)NC`, the Potency entry in experiment [1], in [2], in experiment [4] and in experiment [8] was “inactive” in each case. Further, the compound was classed as inactive in experiment [10], in experiment [5], in experiment [9] and in experiment [7].

As for `CC(=O)OCCCc1ccccc1`, the Potency result in experiment [1], in [2] and in experiment [3] was “inactive” each time. Moreover, the outcome in [5] and in [9] was inactive.
